Measurements from the supplement of paper PMC10849652.
About 7,900 targets were measured; listed, in parts, are those with a hit and a random draw of the rest. About 0.6% of all pairs of compound and target were hits. Values without a mark were called inactive.

Assays:
Assay in all cases: log2 fold change, soluble protein after heating vs DMSO (PISA); higher = thermal stabilisation; K562 cells, 10 uM, 30 min; active = over 0.2 and 3.5 SD of the protein, either way, in both replicates (recomputed)
[1] = compound: NC(=O)c1cnc(N[C@@H]2CCCC[C@@H]2N)nc1Nc1cccc(-n2nccn2)c1
Summary of the method: (§1)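 For each measurement, 10 μM compound was applied for 30 min to K562 cells at 2×10^6 cells/mL. Aliquots were heated for 3 min across 48°C-58°C, pooled, and extracted in PBS with 0.5% NP-40 at 4°C; the supernatant after 21,000xg for 90 min was soluble protein. This was quantified by TMTpro 16plex LC-MS/MS with channel sums equalised, and thermal stability was reported relative to control samples from duplicates, on a log2 fold-change scale.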

citarinostat = compound: O=C(CCCCCCNC(=O)c1cnc(N(c2ccccc2)c2ccccc2Cl)nc1)NO [citarinostat]
Summary of the method: as §1

[2] = compound: c1cc(OCCN2CCCCC2)cc(-c2n[nH]c3ccc(-c4nnc[nH]4)cc23)c1
Summary of the method: as §1

[3] = compound: Cn1cc(-c2ccc3c(c2)CCN3C(=O)Cc2cccc(C(F)(F)F)c2)c2c(N)ncnc21
Summary of the method: as §1

tipifarnib = compound: Cn1cncc1[C@@](N)(c1ccc(Cl)cc1)c1ccc2c(c1)c(-c1cccc(Cl)c1)cc(=O)n2C [tipifarnib]
Summary of the method: as §1

mubritinib = compound: FC(F)(F)c1ccc(/C=C/c2nc(COc3ccc(CCCCn4ccnn4)cc3)co2)cc1 [mubritinib]
Summary of the method: as §1

[4] = compound: NC1(c2ccc(-c3nc4ccn5c(=O)[nH]nc5c4cc3-c3ccccc3)cc2)CCC1
Summary of the method: as §1

silmitasertib = compound: O=C(O)c1ccc2c(c1)nc(Nc1cccc(Cl)c1)c1ccncc12 [silmitasertib]
Summary of the method: as §1

[5] = compound: NC(=O)Nc1cc(-c2cccc(F)c2)sc1C(=O)N[C@H]1CCCNC1
Summary of the method: as §1

entinostat = compound: Nc1ccccc1NC(=O)c1ccc(CNC(=O)OCc2cccnc2)cc1 [entinostat]
Summary of the method: as §1

bafetinib = compound: Cc1ccc(NC(=O)c2ccc(CN3CC[C@H](N(C)C)C3)c(C(F)(F)F)c2)cc1Nc1nccc(-c2cncnc2)n1 [bafetinib]
Summary of the method: as §1

[6] = compound: Cc1cccc(CC(=O)N2CCc3c2ccc(-c2cn(C)c4ncnc(N)c24)c3F)n1
Summary of the method: as §1

nilotinib = compound: Cc1cn(-c2cc(NC(=O)c3ccc(C)c(Nc4nccc(-c5cccnc5)n4)c3)cc(C(F)(F)F)c2)cn1 [nilotinib]
Summary of the method: as §1

[7] = compound: Cc1nc(Nc2n[nH]c3c2CN(C(=O)N[C@H](CN(C)C)c2ccccc2)C3(C)C)c2sccc2n1
Summary of the method: as §1

[8] = compound: Cc1ncc(-c2ccnc(Nc3ccc(S(C)(=O)=O)cc3)n2)n1C(C)C
Summary of the method: as §1

[9] = compound: Cn1cc(-c2ccc3nnc(C(F)(F)c4ccc5ncccc5c4)n3n2)cn1
Summary of the method: as §1

vorinostat = compound: O=C(CCCCCCC(=O)Nc1ccccc1)NO [vorinostat]
Summary of the method: as §1

[10] = compound: O=C1NC(=O)C(c2cnc3ccccn23)=C1c1cn2c3c(cc(F)cc13)CN(C(=O)N1CCCCC1)CC2
Summary of the method: as §1

dasatinib = compound: Cc1nc(Nc2ncc(C(=O)Nc3c(C)cccc3Cl)s2)cc(N2CCN(CCO)CC2)n1 [dasatinib]
Summary of the method: as §1

[11] = compound: NCC(=O)Nc1ccc(-n2nc(C(F)(F)F)cc2-c2ccc3c(ccc4ccccc43)c2)cc1
Summary of the method: as §1

Sequence of UniProt Q92686 (Q92686 whole entry, looked up): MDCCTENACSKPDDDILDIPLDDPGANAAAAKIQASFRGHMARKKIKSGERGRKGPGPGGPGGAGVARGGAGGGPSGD
Sequence of UniProt Q9UHC9 (Q9UHC9 whole entry, looked up): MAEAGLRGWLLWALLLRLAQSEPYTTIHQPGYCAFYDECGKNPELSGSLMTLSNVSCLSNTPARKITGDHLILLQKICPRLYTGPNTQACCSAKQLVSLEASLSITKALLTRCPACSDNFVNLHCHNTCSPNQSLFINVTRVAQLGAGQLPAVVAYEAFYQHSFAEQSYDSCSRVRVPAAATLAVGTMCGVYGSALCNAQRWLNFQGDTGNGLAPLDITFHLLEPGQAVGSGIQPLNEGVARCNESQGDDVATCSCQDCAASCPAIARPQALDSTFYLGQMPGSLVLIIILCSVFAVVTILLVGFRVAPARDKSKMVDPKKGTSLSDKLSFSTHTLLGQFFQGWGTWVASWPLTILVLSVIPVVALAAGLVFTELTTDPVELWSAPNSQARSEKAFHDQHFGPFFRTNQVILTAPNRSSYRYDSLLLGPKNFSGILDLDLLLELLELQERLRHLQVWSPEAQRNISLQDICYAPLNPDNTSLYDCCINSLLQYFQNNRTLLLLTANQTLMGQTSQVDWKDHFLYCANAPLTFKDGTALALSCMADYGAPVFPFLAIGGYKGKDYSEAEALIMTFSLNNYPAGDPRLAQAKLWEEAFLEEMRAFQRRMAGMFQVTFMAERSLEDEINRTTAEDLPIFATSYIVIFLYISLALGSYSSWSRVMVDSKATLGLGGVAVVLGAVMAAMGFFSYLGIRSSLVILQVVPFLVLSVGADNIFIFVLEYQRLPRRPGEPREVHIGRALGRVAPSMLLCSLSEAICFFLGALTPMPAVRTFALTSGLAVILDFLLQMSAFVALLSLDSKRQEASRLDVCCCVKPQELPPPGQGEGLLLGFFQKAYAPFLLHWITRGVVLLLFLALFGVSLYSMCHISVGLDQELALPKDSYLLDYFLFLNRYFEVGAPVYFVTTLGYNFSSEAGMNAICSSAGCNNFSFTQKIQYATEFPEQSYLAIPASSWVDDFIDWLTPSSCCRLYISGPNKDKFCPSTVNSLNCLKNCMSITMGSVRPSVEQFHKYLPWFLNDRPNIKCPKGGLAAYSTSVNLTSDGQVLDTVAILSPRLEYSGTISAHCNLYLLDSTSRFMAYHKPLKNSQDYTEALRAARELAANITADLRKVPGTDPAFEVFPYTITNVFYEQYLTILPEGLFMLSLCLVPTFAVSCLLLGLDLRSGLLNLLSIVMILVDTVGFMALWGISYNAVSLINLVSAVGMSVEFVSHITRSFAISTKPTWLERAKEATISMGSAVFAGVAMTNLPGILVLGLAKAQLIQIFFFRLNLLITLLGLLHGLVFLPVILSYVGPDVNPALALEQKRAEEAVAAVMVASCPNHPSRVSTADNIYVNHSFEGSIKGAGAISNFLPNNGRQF
Sequence of UniProt Q9UQ49 (Q9UQ49 whole entry, looked up): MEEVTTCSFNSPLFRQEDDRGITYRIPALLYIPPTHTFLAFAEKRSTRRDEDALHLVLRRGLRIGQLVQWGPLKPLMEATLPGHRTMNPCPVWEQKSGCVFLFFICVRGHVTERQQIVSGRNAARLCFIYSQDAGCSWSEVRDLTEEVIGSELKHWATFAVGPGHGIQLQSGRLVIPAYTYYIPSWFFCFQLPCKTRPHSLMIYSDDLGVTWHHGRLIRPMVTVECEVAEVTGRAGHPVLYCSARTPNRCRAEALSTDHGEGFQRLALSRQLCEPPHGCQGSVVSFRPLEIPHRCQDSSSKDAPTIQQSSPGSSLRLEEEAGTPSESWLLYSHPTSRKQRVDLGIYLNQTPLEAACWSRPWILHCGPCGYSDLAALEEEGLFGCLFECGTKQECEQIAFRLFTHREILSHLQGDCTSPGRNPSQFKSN
Sequence of UniProt Q9BSU3 (Q9BSU3 whole entry, looked up): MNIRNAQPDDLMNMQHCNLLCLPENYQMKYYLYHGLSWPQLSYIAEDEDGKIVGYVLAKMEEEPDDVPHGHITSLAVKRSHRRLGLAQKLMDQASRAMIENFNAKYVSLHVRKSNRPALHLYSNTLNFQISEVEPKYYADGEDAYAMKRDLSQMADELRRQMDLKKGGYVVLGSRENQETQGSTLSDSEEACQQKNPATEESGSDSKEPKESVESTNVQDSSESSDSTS
Sequence of UniProt Q9H1P3 (Q9H1P3 whole entry, looked up): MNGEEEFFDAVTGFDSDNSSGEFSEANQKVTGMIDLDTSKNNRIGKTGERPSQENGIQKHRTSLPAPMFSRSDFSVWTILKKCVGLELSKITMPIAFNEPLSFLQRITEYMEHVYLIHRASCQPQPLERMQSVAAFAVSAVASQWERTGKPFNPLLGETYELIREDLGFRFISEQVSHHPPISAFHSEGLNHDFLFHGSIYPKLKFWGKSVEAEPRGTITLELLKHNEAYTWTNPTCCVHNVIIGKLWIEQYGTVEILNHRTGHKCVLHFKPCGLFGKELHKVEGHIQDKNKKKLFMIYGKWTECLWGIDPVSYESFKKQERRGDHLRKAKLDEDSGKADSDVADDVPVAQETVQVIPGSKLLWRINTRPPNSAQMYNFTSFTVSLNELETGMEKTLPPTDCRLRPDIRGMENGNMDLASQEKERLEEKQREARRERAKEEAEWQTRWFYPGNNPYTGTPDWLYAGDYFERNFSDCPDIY
Sequence of UniProt Q9UBD5 (Q9UBD5 whole entry, looked up): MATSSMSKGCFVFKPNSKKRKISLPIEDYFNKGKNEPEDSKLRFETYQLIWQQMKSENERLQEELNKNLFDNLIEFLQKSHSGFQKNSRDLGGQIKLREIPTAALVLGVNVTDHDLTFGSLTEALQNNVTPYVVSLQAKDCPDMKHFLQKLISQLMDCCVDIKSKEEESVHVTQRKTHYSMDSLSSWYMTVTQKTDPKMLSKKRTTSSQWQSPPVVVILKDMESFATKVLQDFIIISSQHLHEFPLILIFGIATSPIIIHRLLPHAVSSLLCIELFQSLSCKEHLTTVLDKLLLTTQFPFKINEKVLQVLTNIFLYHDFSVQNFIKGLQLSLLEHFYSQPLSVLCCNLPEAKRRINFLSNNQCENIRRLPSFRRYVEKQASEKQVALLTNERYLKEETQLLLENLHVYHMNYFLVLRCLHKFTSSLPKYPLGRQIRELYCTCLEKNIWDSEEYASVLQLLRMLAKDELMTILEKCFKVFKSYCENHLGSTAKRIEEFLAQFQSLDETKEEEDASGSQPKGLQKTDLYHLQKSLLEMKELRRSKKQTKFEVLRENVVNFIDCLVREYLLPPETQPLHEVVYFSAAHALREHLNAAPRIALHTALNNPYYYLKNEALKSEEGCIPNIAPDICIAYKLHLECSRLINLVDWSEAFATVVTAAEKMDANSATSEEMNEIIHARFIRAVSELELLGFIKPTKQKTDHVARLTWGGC
Sequence of UniProt B2RBV5 (B2RBV5 whole entry, looked up): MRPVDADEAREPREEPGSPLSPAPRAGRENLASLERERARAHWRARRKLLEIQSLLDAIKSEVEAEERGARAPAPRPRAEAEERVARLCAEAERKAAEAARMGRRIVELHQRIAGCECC
Sequence of UniProt Q4G0T1 (Q4G0T1 whole entry, looked up): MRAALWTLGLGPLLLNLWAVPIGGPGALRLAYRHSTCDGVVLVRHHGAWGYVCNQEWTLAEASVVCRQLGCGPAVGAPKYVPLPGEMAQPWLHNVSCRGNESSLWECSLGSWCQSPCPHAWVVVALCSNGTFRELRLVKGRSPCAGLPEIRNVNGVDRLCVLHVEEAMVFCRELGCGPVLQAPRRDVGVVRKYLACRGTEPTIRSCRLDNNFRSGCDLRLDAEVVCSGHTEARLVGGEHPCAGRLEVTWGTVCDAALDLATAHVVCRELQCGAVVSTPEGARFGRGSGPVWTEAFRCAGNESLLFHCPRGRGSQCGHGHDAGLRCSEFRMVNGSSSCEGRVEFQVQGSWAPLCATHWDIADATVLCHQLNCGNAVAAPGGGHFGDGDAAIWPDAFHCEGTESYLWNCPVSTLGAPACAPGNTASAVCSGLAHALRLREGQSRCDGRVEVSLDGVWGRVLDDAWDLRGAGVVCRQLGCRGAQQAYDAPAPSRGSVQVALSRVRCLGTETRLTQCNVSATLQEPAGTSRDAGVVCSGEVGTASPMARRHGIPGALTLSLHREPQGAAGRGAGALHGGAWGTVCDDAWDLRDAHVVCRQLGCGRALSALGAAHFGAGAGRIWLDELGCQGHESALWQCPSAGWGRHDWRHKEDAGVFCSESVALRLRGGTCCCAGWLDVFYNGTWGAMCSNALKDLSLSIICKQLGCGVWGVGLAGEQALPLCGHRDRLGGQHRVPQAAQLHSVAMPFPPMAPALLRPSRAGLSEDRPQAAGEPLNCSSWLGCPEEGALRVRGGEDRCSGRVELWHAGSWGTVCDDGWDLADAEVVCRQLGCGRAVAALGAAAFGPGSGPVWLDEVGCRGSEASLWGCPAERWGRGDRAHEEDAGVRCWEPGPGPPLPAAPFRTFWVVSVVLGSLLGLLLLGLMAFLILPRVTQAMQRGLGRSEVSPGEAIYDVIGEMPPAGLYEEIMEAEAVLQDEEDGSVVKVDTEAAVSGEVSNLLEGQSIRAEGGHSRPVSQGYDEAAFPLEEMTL
Sequence of UniProt Q9Y5B8 (Q9Y5B8 whole entry, looked up): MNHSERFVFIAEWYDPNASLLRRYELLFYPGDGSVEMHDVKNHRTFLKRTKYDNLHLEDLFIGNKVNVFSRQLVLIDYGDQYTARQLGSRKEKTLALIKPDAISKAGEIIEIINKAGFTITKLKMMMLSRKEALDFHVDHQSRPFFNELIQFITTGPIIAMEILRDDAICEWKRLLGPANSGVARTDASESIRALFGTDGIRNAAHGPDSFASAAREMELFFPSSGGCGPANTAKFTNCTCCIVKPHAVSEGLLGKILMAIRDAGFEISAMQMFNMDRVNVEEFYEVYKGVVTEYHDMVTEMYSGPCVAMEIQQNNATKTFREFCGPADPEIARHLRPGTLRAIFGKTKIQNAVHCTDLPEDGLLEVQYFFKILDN

Row | Target | log2 fold change [1] | log2 fold change (citarinostat) | log2 fold change [2] | log2 fold change [3] | log2 fold change (tipifarnib) | log2 fold change (mubritinib) | log2 fold change [4] | log2 fold change (silmitasertib) | log2 fold change [5] | log2 fold change (entinostat) | log2 fold change (bafetinib) | log2 fold change [6] | log2 fold change (nilotinib) | log2 fold change [7] | log2 fold change [8] | log2 fold change [9] | log2 fold change (vorinostat) | log2 fold change [10] | log2 fold change (dasatinib) | log2 fold change [11]
1 | ORC3 (UniProt Q9UBD5) | 0.067 | 0.032 | -0.195 | – | – | – | – | – | – | – | – | – | – | – | – | – | – | – | – | –
2 | OSBPL2 (UniProt Q9H1P3) | – | – | – | 0.37 | -0.009 | 0.465 | -0.443 | 0.148 | – | – | – | – | – | – | – | – | – | – | – | –
3 | NEU3 isoform 2 (UniProt Q9UQ49) | – | – | – | – | 0.044 | – | – | – | 0.112 | -0.071 | – | – | – | – | – | – | – | – | – | –
4 | NRGN (UniProt Q92686) | 0.144 | – | – | – | -0.055 | – | – | – | – | – | -0.199 | -0.581 | 0.004 | -0.199 | -0.088 | 0.074 | -0.231 | -0.215 | – | –
5 | NA isoform 3 (UniProt Q4G0T1) | -0.207 | – | – | -0.065 | -0.066 | -0.066 | 0.015 | 0.037 | -0.114 | 0.01 | -0.198 | – | -0.021 | -0.009 | 0.01 | 0.059 | – | – | -0.093 | -0.02
6 | NA, A0A1W2PSA9 | 0.004 | – | – | 0.218 | – | – | – | – | – | – | – | 0.022 | – | – | – | -0.118 | -0.364 | – | 0.289 | –
7 | NPC1L1 (UniProt Q9UHC9) | -0.038 | 0.036 | 0.054 | 0.012 | 0.094 | 0.008 | -0.104 | -0.028 | 0.011 | -0.011 | -0.05 | – | 0.659 | 0.52 | -0.384 (active) | – | – | – | -0.117 | -0.024
8 | NME7 (UniProt Q9Y5B8) | -0.13 | 0.03 | 0.186 | -0.044 | -0.001 | -0.279 | -0.184 | 0.071 | 0.159 | 0.159 | -0.14 | 0.071 | – | – | – | 0.009 | 0.145 | 0.05 | -0.245 | 0.057
9 | NEK3 (UniProt P51956) | 0.156 | 0.099 | -0.063 | 0.101 | -0.088 | -0.076 | -0.119 | 0.043 | 0.09 | 0.016 | – | -0.246 | -0.026 | -0.173 | -0.037 | -0.002 | -0.256 | -0.017 | -0.055 | 0.011
10 | NAA11 (UniProt Q9BSU3) | -0.048 | -0.05 | -0.022 | 0.102 | 0.011 | -0.081 | -0.072 | -0.001 | 0.139 | 0.375 (active) | 0 | – | -0.093 | 0.015 | -0.003 | 0.176 | – | -0.064 | 0.059 | 0.167
11 | NA (UniProt B2RBV5) | – | 0.12 | -0.014 | – | 0.075 | 0.04 | -0.055 | 0.056 | 0.06 | 0.029 | -0.005 | -0.084 | -0.433 | 0.828 (active) | -0.195 | – | 0.045 | -0.001 | – | –
12 | NOLC1 isoform 3 (UniProt Q14978) | – | – | – | -0.015 | – | – | – | – | – | – | – | – | – | – | – | – | – | – | – | –
